Shown are actives, neighbours in structure and some others; about 19% of the full set was active somewhere.
TGFb SMAD3 inh: TGF-b pathway inhibition; 1.2% of 410,000 active; Potency, µM (series often up to 46.1 µM), usual class: inhibitors; HepG2 CAGA-GFP TGF-b/SMAD3 reporter, GFP fluorescence, 18 h; TGF-beta stimulated, 500 pg/mL final; note: nearly all actives have a fitted effect of over 65% in size
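First, reporter cells (HEPG2 CAGA-GFP) rested 2 h at 37 degrees C. Next, compounds were pinned in and TGF-beta added to 500 pg/mL final. After 18 h, GFP was imaged per cell and summed per well.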
HepG2 viability: counter-screen for TGF-b inhibitors: cytotoxicity in HepG2 cells. HepG2 CAGA-GFP viability, ATP luminescence, 18 h. Potency, µM (highest dose often 46.1 µM), hits mostly cytotoxic. 0.76% of 410,000 active. AID 588856
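HepG2 CAGA-GFP cells (1000/well, DMEM with 1% FBS) received compound, then TGF-beta at 500 pg/mL final, and were incubated 18 hours at 37 degrees C. Viability was read by CellTiter-Glo luminescence. Media-only wells were set as complete cell-killing and DMSO as no toxicity.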
TDP1 inh: TDP1 (human) enzyme inhibition; Q9NUW8; recombinant TDP1, AlphaScreen DNA substrate cleavage; Potency, µM (doses to about 130 µM), hits mostly inhibitors; 0.28% of 350,000 active; note: nearly all actives have a fitted effect of over 40% in size
Target sequence (Q9NUW8 whole entry, looked up): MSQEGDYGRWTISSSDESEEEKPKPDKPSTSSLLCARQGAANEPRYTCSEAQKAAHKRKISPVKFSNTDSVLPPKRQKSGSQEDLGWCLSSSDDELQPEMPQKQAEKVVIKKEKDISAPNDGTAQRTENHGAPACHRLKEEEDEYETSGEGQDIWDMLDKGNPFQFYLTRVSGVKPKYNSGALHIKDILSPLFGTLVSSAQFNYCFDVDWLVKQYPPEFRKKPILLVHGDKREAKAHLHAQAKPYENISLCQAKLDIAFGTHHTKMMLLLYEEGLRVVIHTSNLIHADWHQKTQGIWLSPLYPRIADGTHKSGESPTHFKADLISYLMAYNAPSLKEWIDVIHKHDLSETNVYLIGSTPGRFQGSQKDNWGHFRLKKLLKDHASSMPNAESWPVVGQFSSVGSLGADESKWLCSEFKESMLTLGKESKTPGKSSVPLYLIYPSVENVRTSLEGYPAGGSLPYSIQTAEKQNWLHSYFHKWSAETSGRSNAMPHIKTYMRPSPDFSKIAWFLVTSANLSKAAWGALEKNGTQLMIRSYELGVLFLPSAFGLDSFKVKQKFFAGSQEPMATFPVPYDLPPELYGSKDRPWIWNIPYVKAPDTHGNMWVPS
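Tdp1 1 nM final; 15 min RT w/ cpd; substrate 15 nM, 5 min; beads 10 ug/ml, 10 min; AlphaScreen read. Neg ctrl: no enzyme.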
IL-1B inflam inh: blocks inflammasome-driven IL-1 beta release | THP-1 LPS/ATP IL-1B secretion, AlphaLISA, 16 h; active compounds read low | activity change, % at 57.5 µM | 4.7% of 360,000 active | AID 743279; in the data active = activity change below about -50%; inconclusive = mostly about -30% to -49%
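Secreted IL-1B measured by AlphaLISA bead assay after 16 h compound exposure of THP-1 cells; compounds (final up to 57.5 uM) added 1 h before LPS (250 ng/mL) and ATP (1.25 mM) stimulation; lower signal means less secretion.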
TDP1 cell CPT: growth inhibition of DT40 Tdp1-/-;hTDP1 cells with camptothecin (screen for TDP1 inhibitors) | chicken DT40 Tdp1-/-;hTDP1 cells + 20 nM CPT, ATP luminescence, 48 h | Potency, µM (titrated, usually from 46.2 µM), actives largely listed as inhibitors | 12% of 420,000 active | AID 686979; note: nearly all actives have a fitted effect of over 55% in size
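Chicken DT40 Tdp1-/- cells complemented with human TDP1, 400 cells/well, exposed to compounds plus 20 nM camptothecin for at least 48 h at 37 C; viability read as ATP content by CellTiter-Glo luminescence.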
DT40 TDP1 no CPT: qHTS for Inhibitors of human tyrosyl-DNA phosphodiesterase 1 (TDP1): qHTS in cells in absence of CPT. DT40 Tdp1-/- hTDP1 cells, no CPT, ATP luminescence, 48 h. Potency, µM (series often up to 46.2 µM), hits mostly inhibitors. 15% of 420,000 active; note: nearly all actives have a fitted effect of over 55% in size
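Camptothecin absent (DMSO only). Human TDP1-complemented DT40 knockout cells, 400 cells/well, 37 °C for minimum 48 hr; ATP measured via CellTiter-Glo, 30 min dark incubation, luminescence.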
Hits are given with their value; i = inactive; ? = inconclusive; nt = no result shown; [ ] = dose if it differs, or a comment. Unless noted, calls come from the whole dose curve; as a rule, active = well fitted curve in the direction sought with a large enough effect; inconclusive = small, poorly fitted or top-dose-only effect, or another doubt; inactive = no such curve, though single readings can be large; an effect the other way counts as inactive or inconclusive.

SMILES	TGFb SMAD3 inh	HepG2 viability	TDP1 inh	IL-1B inflam inh	TDP1 cell CPT	DT40 TDP1 no CPT
CC(=O)N1CSCC1C(=O)NNS(=O)(=O)c1ccccc1 (centres undefined)	i	i	i	nt	i	i
O=C(C[n+]1ccccc1Cl)c1ccc(F)cc1	i	i	nt	nt	i	i
CCc1cccc(NC(=S)N2CCC(c3ccccc3)C2)c1 (centres undefined)	i	16µM	i	i	?	?
CCOC(=O)c1ccc(NS(=O)(=O)c2ccc3c(c2)CCN3C(=O)CC)cc1	i	i	i	nt	13µM	?
CCOC(=O)C1=C(C)N(c2ccccc2)C(=O)/C1=C\c1cccs1	i	i	i	?	?	?
CC(=O)c1cccc(NC(=O)CCCNC(=O)c2ccc(Cl)cc2)c1	i	i	i	i	i	i
CC[C@@H](c1ccccc1)n1c(=O)n2n(c1=O)[C@H]1[C@H](O)[C@H]3O[C@@H]3/C(=N/OC[C@@H](O)COCc3ccco3)[C@@H]1CC2	nt	nt	i[21 µM]	nt	nt	nt
CC(=O)N1CCN(c2nnc(-c3ccccc3)c3ccccc23)CC1	i	i	nt	i	i	i
CCOc1ccccc1NC(=O)C1CCN(S(=O)(=O)c2ccc3[nH]c(=O)oc3c2)CC1	i	i	i	nt	?	?
O=C(NCCCc1nc2ccccc2n1Cc1ccc(F)cc1)C1CCCCC1	13µM	i	i	nt	?	26µM
C/C(=N\O)c1ccc2c(c1)OCCO2	i	i	i	i	i	3.7µM
Cc1cc(C)n(Cc2ccc(C(=O)Nc3cccc(Br)c3)o2)n1	i	i	i	?	i	?
COc1ccc2c(c1)C1NC(=S)NC(C)(O2)C1C(=O)Nc1ccc(C)cc1C (centres undefined)	i	i	i	-56	i	?
O=Cc1c(-[n+]2ccccc2)nc([O-])n1-c1ccccc1	i	i	i	i	?	18µM
C=CCN1c2ccccc2[C@]23C[C@@H](C(=O)OC)N(S(=O)(=O)c4ccc(Br)cc4)C2=NC(C(=O)OC)=C(C(=O)OC)[C@H]13	nt	nt	i[12.3 µM]	nt	nt	nt
COc1ccc(/C=C/c2ccc3cccc(O)c3n2)cc1Br	i	i	nt	i	5.8µM	5.17µM
Cc1oc2ccc(O)cc2c1C(=O)c1ccc(Cl)cc1	i	i	i	i	i	?
CCn1ccc2cc(S(=O)(=O)N3CCC(C(=O)NCc4cccc(Cl)c4)CC3)ccc21	?	i	i	nt	?	?
CSCCC(NC(=O)COc1ccccc1)C(=O)NCCOc1ccc(C)cc1 (centres undefined)	i	i	i	i	i	i
O=[N+]([O-])c1ccc(S(=O)(=O)N2CCN=C2SCc2ccc(F)cc2)cc1	i	i	i	i	i	i
Cc1ccc(NC(=O)N2CCC3(CC2)Oc2ccccc2C(=O)N3Cc2ccc(F)cc2)cc1	i	i	i	nt	?	?
CC1=C(C(=O)OC2CCCCCC2)C(c2ccc(Cl)cc2Cl)CC(=O)N1 (centres undefined)	i	i	i	nt	15µM	16µM
COc1ccccc1CNC(=O)c1cc(-c2ccc(F)cc2OC)n[nH]1	i	i	nt	-51	i	?
COc1ccc2[nH]c(=O)c(C(=O)O)cc2c1	i	i	i	i	i	i
N#CCC(=O)N1CCN(Cc2ccc3c(c2)OCO3)CC1	i	1.6µM	nt	i	i	i
SMILES	TGFb SMAD3 inh	HepG2 viability	TDP1 inh	IL-1B inflam inh	TDP1 cell CPT	DT40 TDP1 no CPT
Cc1ccc(C)c(-n2c(C)cc(/C=N/NC(=O)c3c(C)nc4cc(C)ccn34)c2C)c1	i	i	i	i	?	21µM
Cc1ccc(NC(=O)CSc2nc3ccc(Br)cc3[nH]2)c(C)c1	?	i	nt	nt	?	?
Cn1c(-c2cccc([N+](=O)[O-])c2)cnc1NCc1cccc([N+](=O)[O-])c1	i	i	i	i	?	?
Cc1c(C(=O)N(Cc2nnc(-c3ccccc3Cl)o2)C2CC2)oc2ccccc12	i	i	i	i	16.4µM	?
Cc1cc(C(C)(C)C)oc1C(=O)N(CC(=O)NC1CCCC1)c1cccc(C(F)(F)F)c1	?	i	i	i	18µM	?
Cc1ccc(-n2nc3ccc(NC(=O)c4cc5ccccc5o4)cc3n2)cc1	i	i	i[2.28 µM]	nt	i	?
Cc1cc(Cl)ccc1NC(=O)CN1C(=O)COc2ccc(S(=O)(=O)Nc3ccccc3)cc21	14µM	i	i	nt	?	?
CCOC(=O)C(=N/O)/C(C)=N/NC(=O)C(=O)Nc1ccc(Cl)cc1	?	i	i	i	4.1µM	2.1µM
COc1ccc(C)cc1S(=O)(=O)N1CCN(c2cccc(Cl)c2)CC1	?	i	i	nt	21µM	?
O=C(COC(=O)c1cc(S(=O)(=O)N2CCCCC2)ccc1N1CCOCC1)c1ccccc1Cl	i	i	nt	i	i	i
CCOc1ccc2oc(C(=O)OCC(=O)NC3CCCC3)c(C)c2c1	i	i	i	i	?	i
